Screening results (PubChem)
Only some compounds are listed: those with a hit (about 12% of all), similar ones and a draw of the others.
Shiga toxin inh: A qHTS for Small Molecule Inhibitors of Shiga Toxin; 290,000 tested, 9.2% active; Vero cells, Shiga toxin protein synthesis inhibition reporter; inhibition, % at 38.7 µM; in the data active = inhibition mostly above about 28%, no sharp cut-off; inactive = mostly below about 43%
FMDV antiviral: High Throughput Screening for Foot and Mouth Disease Virus Antivirals; FMDV antiviral cell-based qHTS; Potency, µM (top dose mostly 57.9 µM), hits mostly inhibitors; 410,000 tested, 1.2% active; calls by dose curve; tested in HEK293T cells; note: read-out not given here; nearly all actives have a fitted effect of over 45% in size
CHX counter: Cycloheximide Counterscreen for Small Molecule Inhibitors of Shiga Toxin; cell reporter, cycloheximide protein synthesis inhibition counterscreen; max response, %; 300,000 tested, 12% active; in the data active = max response mostly above about 13%, no sharp cut-off; inactive = mostly below about 14%; note: read at 38.3 µM for the half of the compounds with a filed dose
Sm TGR block: qHTS Assay for the Inhibitors of Schistosoma Mansoni Peroxiredoxins | Schistosoma mansoni thioredoxin glutathione reductase (TGR), Q962Y6 | purified TGR, DTNB reduction, TNB absorbance 405 nm | Potency, µM (series often up to 114 µM), most hits filed as inhibitors | 360,000 tested, 3% active; active = well fitted inhibition curve with a large enough effect; inconclusive = small, poorly fitted or top-dose-only effect; inactive = no such curve, though single readings can be large or run the other way; note: nearly all actives have a fitted effect of over 60% in size
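Kinetic colorimetric format: TGR-catalysed, NADPH-driven DTNB reduction monitored via TNB absorbance. Enzyme dispensed at 20 nM; compound exposure 15 min at room temperature before reaction start.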
Of the large screens only hits and unclear results are named; the others gave an inactive call.

Cc1ccc(Nc2nc3c(s2)CCC3)c(C)c1	Shiga toxin inh 56, CHX counter 32
Cn1c(C(=O)N2COCC2(C)C)cc2c(=O)n3ccccc3nc21	Shiga toxin inh 75, CHX counter 35
CCOc1ccc(/C=N/NC(=O)c2ccc(Cn3cc([N+](=O)[O-])cn3)o2)cc1	Shiga toxin inh 51.2, CHX counter 22.7
O=C(NNC(=O)[C@@H]1CCCC[C@@H]1C(=O)O)Nc1ccccc1	Shiga toxin inh 65.1, CHX counter 15.1
CCOC(=O)c1ccc(N/C=C\C(=O)c2cccc(OC)c2)cc1	Shiga toxin inh 95, CHX counter 48
Cc1nc(SCC(=O)Nc2ccccc2C)cc(-c2ccccc2)n1	none (no result: Shiga toxin inh, CHX counter)
O=C(NC1CCN(C(=S)Nc2ccccc2Cl)CC1)C1CCCCC1	none
COc1ccc(N/N=C(\C#N)C(=N)N2CCOCC2)cc1	CHX counter 29
CCOC(=O)c1c(C)oc2ncnc(Nc3cc(C)cc(C)c3)c12	none (no result: Shiga toxin inh, CHX counter)
O=C(O)C1C2CCC(C2)C1C(=O)NCCCn1ccnc1 (stereo not given)	none
COc1ccc(O)c(C(=O)c2cnn(C(=O)c3cccc(N(C)C)c3)c2)c1	none (no result: Shiga toxin inh, CHX counter, Sm TGR block)
Clc1ccc(-n2nnc(-c3cccnc3Cl)n2)cc1Cl	Shiga toxin inh 54, CHX counter 35
Fc1cccc(F)c1/C=N/N1CCOCC1	none
O=C(c1ccc(COc2ccccc2Br)cc1)N1CCCCC1	Shiga toxin inh 49.5, CHX counter 34.4
CCOC(=O)c1ccc(NC(=O)c2ccc(NS(C)(=O)=O)cc2)cc1	none (no result: FMDV antiviral)
COc1ccc(Nc2nn3c(=O)c4cc5c(cc4nc3s2)OCO5)c(OC)c1	none (no result: Shiga toxin inh, CHX counter)
CC(=O)Oc1ccc2c(=O)c(Oc3ccccc3[N+](=O)[O-])coc2c1	none
O=C1CN(C(=O)C2CCCCC2)C(c2ccccc2)c2cc(F)ccc2N1 (stereo not given)	none (no result: Shiga toxin inh, CHX counter)
CC1=NNC(=O)/C1=C\c1cn(-c2ccccc2)nc1-c1ccc(Cl)cc1	FMDV antiviral 10µM
CCCC1OC23CCCCC2C(C#N)(C(=N)O3)C1(C#N)C#N (stereo not given)	none
c1ccc2c(c1)oc1c(N3CCN(Cc4ccc5c(c4)OCO5)CC3)ncnc12	Shiga toxin inh 97.8, CHX counter 36.0
O=S(=O)(Nc1ccc(C(O)(C(F)(F)F)C(F)(F)F)cc1)c1ccc(Cl)c2nonc12	FMDV antiviral 35µM (no result: Shiga toxin inh, CHX counter, Sm TGR block)
CCCn1c(NCc2ccco2)nc2ccccc21	none
CCn1c(COc2cccc(C)c2)nnc1SCC(=O)NC1CCCC1	none
CC(=O)c1ccc(NC(=O)CSc2nc(=O)cc(N)n2-c2ccccc2)cc1	Shiga toxin inh 91.1, CHX counter 32.8
COc1ccc(C(=O)Nc2nc3ccccc3s2)cc1OC	Sm TGR block inconclusive
COc1cccc(-c2nc(N3CCCC3)c3ccccc3n2)c1O	none
COC(=O)C1C/C(=N/NS(=O)(=O)c2ccc(C)cc2)CS1 (stereo not given)	Sm TGR block 13µM
CCOC(=O)c1cc(S(=O)(=O)NCc2ccc(Cl)cc2)[nH]n1	none (no result: Shiga toxin inh, CHX counter)
CCN(C(=O)c1cc2ccccc2oc1=O)c1cccc(C)c1	Shiga toxin inh 78, CHX counter 53
Cn1c(COc2ccccc2)nnc1SCCSc1nnc(COc2ccccc2)n1C	none
O=C(CNC(=O)c1ccccc1Cl)Nc1ccncc1	none (no result: Shiga toxin inh, CHX counter)
O=C(NC(=S)Nc1ccc2[nH]ncc2c1)c1ccccc1	Shiga toxin inh 88, CHX counter 35
COc1ccc([C@@H](C)NC(=O)CCc2nnc(-c3cc(C)on3)o2)cc1	none
CC(=O)Nc1ccc(NC(=O)C2CCCN2S(=O)(=O)c2ccc3c(c2)CCCC(=O)N3)cc1 (stereo not given)	none (no result: Shiga toxin inh, CHX counter)
Cc1nc(-c2ccc([N+](=O)[O-])cc2)nc2[nH]ccc(=O)c12	CHX counter 30
CSc1ccccc1C(=O)NCC1Cc2cc(F)cc(-c3cnccn3)c2O1 (stereo not given)	none (no result: Shiga toxin inh, CHX counter, Sm TGR block)
COc1ccc(CNc2ncnc3onc(-c4ccc(F)cc4)c23)cc1	none (no result: Shiga toxin inh, CHX counter)
COc1cc(/C=N/NS(=O)(=O)c2ccc(C)cc2)ccc1OCc1ccc(C(=O)O)cc1	Shiga toxin inh 146, CHX counter 42
CCOc1ccc(/C=C/c2nc(C#N)c(N(C)C)o2)cc1	none (no result: Shiga toxin inh, CHX counter)
COc1ccccc1NS(=O)(=O)c1cccc(NC(=O)c2[nH]c(C)c(C(C)=O)c2C)c1	none
COc1cc(/C=C/c2nc3ccccc3c(=O)[nH]2)cc(OC)c1OC	CHX counter 27.9
C=CCc1ccc(OC)cc1	none (no result: Shiga toxin inh, CHX counter)
COc1ccc(CCNc2nc(-c3ccc(OC)c(OC)c3)cc(C(F)(F)F)n2)cc1OC	FMDV antiviral inconclusive (no result: Shiga toxin inh, CHX counter)
O=C(O)c1ccc(N/N=C/c2ccc(OC(=O)c3cccc(Cl)c3)cc2)cc1	Shiga toxin inh 75, FMDV antiviral 20µM, CHX counter 37
COc1cccc(CNC(=O)Cn2cc3c(n2)-c2c(oc(C(=O)N4CCCC4)c2C)CC3)c1OC	FMDV antiviral inconclusive (no result: Shiga toxin inh, CHX counter)
CCCc1cc(C(=O)Nc2ccc(OC)cc2[N+](=O)[O-])cs1	CHX counter 28
CN(C)C(CNC(=O)c1ccc2ccccc2c1)c1ccco1 (stereo not given)	Shiga toxin inh 77, CHX counter 32
Nc1ccc(C(=O)Oc2ccc([N+](=O)[O-])cc2)cc1	Shiga toxin inh 105, CHX counter 51
C=C1C=CS(=O)(=O)N(C(CC(C)C)C(=O)OC)C1 (stereo not given)	none (no result: FMDV antiviral, Sm TGR block)
CCCCCn1c(=N)c(S(=O)(=O)c2ccccc2)cc2c(=O)n3cccc(C)c3nc21	none (no result: Shiga toxin inh, CHX counter)
Cc1occc1-c1nnc(SCc2nnc(-c3ccc(Cl)cc3)o2)n1C	Shiga toxin inh 65, CHX counter 31, Sm TGR block inconclusive
O=C(NCc1cccs1)C1CC1	none
O=c1cc(NCc2ccccc2)nc2ccccn12	CHX counter 16.6
O=C(COC(=O)c1ccccc1Oc1ccccc1)NCc1ccco1	Sm TGR block 15.8µM
C=CCn1c(C)csc1=Nc1ccc(C(C)=O)cc1	Shiga toxin inh 111, CHX counter 34
O=C(NCC(=O)N1CCN(S(=O)(=O)c2ccccc2)CC1)c1ccc2ccccc2c1	none (no result: Shiga toxin inh, CHX counter)
CCOC(=O)CCS(=O)(=O)c1nc(-c2ccccc2)cc(C(F)(F)F)n1	FMDV antiviral 20µM, Sm TGR block 28.2µM
Cc1cc(C)cc(OCc2ccc(C(=O)O)o2)c1	CHX counter 9.3
COc1cc(NC(=O)Cn2ccsc2=N)c(C)cc1[N+](=O)[O-]	none
CC(/C=N/NC(=O)c1cccnc1)=C\c1ccco1	CHX counter 14, Sm TGR block 50µM (no result: FMDV antiviral)
O=C(O)c1ccccn1	none (no result: Shiga toxin inh, CHX counter)
O=C(NCCCN1CCOCC1)c1ccc(Br)cc1	none
COc1cccc(C(=O)Nc2cccc(SC)c2)c1	Shiga toxin inh 62.7, CHX counter 18.7
CCn1c(=N)c(C(=O)NCC2CCCO2)cc2c(=O)n3cc(C)ccc3nc21 (stereo not given)	none (no result: Shiga toxin inh, CHX counter)
CCc1nc2c(OCCC3CCCCC3)cccn2c1N(C)C(=O)c1cccs1	FMDV antiviral 28µM (no result: Shiga toxin inh, CHX counter, Sm TGR block)
